Hits are enriched below; roughly 0.52% of the tested compounds scored in any of these assays.
Sa growth 42C – inhibitors of Staphylococcus aureus growth at 42 °C | S. aureus RN4220 growth, OD600, 20 h; stronger effect = lower value | relative growth, % (no concentration beside the values) | actives 0.53% (n = 170,000) | AID 720641;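 active means relative growth at most 50% at the other temperature and 20+ points below 30 °C, or under 10% at both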
Sa helicase inh – blocks Staphylococcus aureus DNA helicase; purified S. aureus helicase, fluorescence unwinding assay; inhibition, % (test concentration not listed); actives 0.05% (n = 120,000); in the data active means inhibition above about 25%, passing the limit was not always enough;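 further: 0% = mean of negative control wells and 100% = mean of positive control wells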
* marks the source's active call; other numbers are inactive results; · = not tested or not shown; ! = not active in a repeat.

SMILES	Sa growth 42C	Sa helicase inh
Cc1cc(C)c2c(=O)cc(CSCC(=O)Nc3nnc(C)s3)[nH]c2c1	-0.5*	·
CCN(C(=O)c1cc(S(=O)(=O)N2CCc3ccccc32)cn1C)c1cccc(C)c1	118	·
CN1CCN(c2ccc(NC(=O)c3ccco3)cc2)CC1	95	·
CCOc1ccc(NC(=O)Cc2csc(COc3cccc(C)c3)n2)cc1	108	·
COCc1nnc(NC(=O)c2ccc(S(=O)(=O)N(C)C3CCCCC3)cc2)o1	8.5*	-3
c1ccc(CSC2=NCN(Cc3ccccc3)CN2)cc1	65	·
O=C(Cc1ccccc1F)N1CCC(c2nc3c(nnn3Cc3ccc(F)cc3)c(=O)[nH]2)CC1	68	·
Cc1cc(N2CC(C)CC(C)C2)nc2cc(Cl)ccc12 (centres undefined)	100	1
C=CCN1C(=O)/C(=C2\SC(N3CCCCC3)=NC2=O)c2ccccc21	96	18
c1coc(-c2nc3ccccc3n2CCC2CCCCC2)c1	71	4
O=c1c2c3c(sc2ncn1-n1cccc1)CCCC3	113	-8
FC(F)(F)c1cccc2c1[nH]c1nc3ccccc3nc12	106	1
O=c1c2ccccc2c2nc3c(=O)c4ccccc4c3nc12	97	10
O=C(c1ccccc1)N1CCC(c2nc3c(nnn3Cc3ccccc3)c(=O)[nH]2)CC1	2.9*	-1
O=C1c2ccccc2C(=O)c2c1oc1c3c(ccc21)OCN(CCC1=CCCCC1)C3	7.0*	6
CCSc1ccc(SC#N)s1	-0.4*	14
FC(F)(F)c1cc(NC(=S)NC2CCCCC2)cc(C(F)(F)F)c1	7.4*	·
CCCOc1ccc2c(C)c(CCC)c(=O)oc2c1	·	30
Cc1ccc(NC(=O)CNCc2ccco2)cc1Cl	136	8
CN(C)S(=O)(=O)c1ccc(=S)[nH]c1	38*	10
c1ccc(CNc2nnnn2-c2ccccc2)cc1	106	3
CCN(c1ccccc1)S(=O)(=O)c1ccc(Cl)cc1	88	0
CC(=O)N(CN1C(=O)c2ccccc2C1=O)c1ccc2ccccc2c1	103	3
O=C(O)c1ccccc1C(=O)Nc1cccnc1	96	9
CCCc1nc2c3ccccc3nc(=S)n2[nH]1	1.7*	-18
SMILES	Sa growth 42C	Sa helicase inh
COC(=O)c1cccc(C(=O)OC)c1	78	-15
CN1/C(=C\C(=O)CN2C(=O)NC3(CCc4ccccc43)C2=O)C(C)(C)c2ccccc21 (centres undefined)	-0.9*	-19
CC1=CC(=O)C=C(C)C1=NS(=O)(=O)c1ccccc1	-0.4*	18
Nc1ccccc1NCCc1ccccc1	9.1*	-75
COc1ccc(N2CCN(C(=O)Cn3cnc4nc5c(cc4c3=O)CCCC5)CC2)cc1	83	·
Cc1cc(C)c2c(=O)c3ccccc3[nH]c2n1	78	35
Cc1cc(C)c2cc(C(=O)NCCNc3ccc(C(F)(F)F)cn3)[nH]c2c1	94	·
COc1cccc(-c2nnc(NC(=O)c3ccc(S(=O)(=O)N4CCCCC4C)cc3)o2)c1 (centres undefined)	2.4*	4
CCOC(=O)c1sc(C2COc3ccccc3O2)nc1C (centres undefined)	94	·
O=c1[nH]c(=O)n([C@H]2C[C@H](O)[C@@H](CO)O2)cc1F	-0.6*	·
CC1CCN(Cn2nc(-c3ccc4c(c3)OCO4)oc2=S)CC1	42*	-7
CC(C)Oc1nc(N)c(C#N)c(-c2ccc3c(c2)OCO3)c1C#N	84	-3
Cc1ccc(Nc2nnc(-c3ccc(C)c(S(=O)(=O)N4CCN(C)CC4)c3)c3ccccc23)c(C)c1	114	·
COc1cc2nc(Nc3ccc(C)c(C)c3)nc(N)c2cc1OC	95	·
CC1CN(c2ccccc2OC(=O)Nc2ccc(OC(F)(F)F)cc2)CC(C)O1 (centres undefined)	3.0*	·
COc1cc2c(C#N)c(N(C)CCc3ccc(OC)c(OC)c3)nc(N)c2c(N)n1	69	-19
O=C(Cn1c(CO)nc2ccccc21)NCC(F)(F)F	77	9
COc1ccc(NC(=O)CCc2cc(OC)c(OC)c(OC)c2)cc1	124	9
Cc1onc(-c2ccccc2)c1C(=O)N[C@@H]1C(=O)N2[C@@H]1SC(C)(C)[C@@H]2C(=O)O	-1.3*	·
Cc1ccc(NC(=O)Cc2cccs2)cc1C	110	7
COc1ccccc1C(=O)Nc1nc2ccccc2n1CCOc1ccccc1	1.0*	6
O=C(NC(c1cccs1)c1ccc2cccnc2c1O)C1CCCCC1 (centres undefined)	105	16
CCS(=O)(=O)c1nnnn1-c1ccccc1	0.1*	-3
CN(CCC(N)=O)Cc1ccccc1	112	-2
CC(=O)Nc1nnc(-c2cccs2)o1	·	-4
SMILES	Sa growth 42C	Sa helicase inh
O=C(NCc1ccccc1Cl)c1ccc(Cn2cc(Cl)cn2)cc1	2.9*	5
CCS(=O)(=O)c1ncc(Cl)c(C(=O)N(Cc2ccccc2)c2ccc(OC)cc2)n1	5.0*	·
COc1cccc(OC)c1C(=O)Nc1ccccn1	·	5
Cc1ccc(-c2cc(C(=O)N(C)Cc3c(C)nn(C)c3C)c3cc(Br)ccc3n2)cc1	109	13
NC(=O)c1c(SCc2ccccc2)sc(C(=O)c2ccccc2)c1N	93	·
Cn1c(C(Cc2ccccc2)NC(=O)c2ccccc2)nc2ccccc21 (centres undefined)	105	11
c1ccc(-c2nc3ccccn3c2NC2CCCC2)nc1	-0.1*	5
COc1ccc(C2=Nn3c(nc4sc5c(c4c3=O)CCCC5)SC2)cc1	103	·
CCCc1cc(=O)n2[nH]cc(-c3ccc(Cl)cc3)c2n1	-0.6*	36
CN(C)C(=O)c1ccc(I)cc1	106	2
O=C1CNC(=S)N1CC1CCCO1 (centres undefined)	77	11
C#CCOc1ccc2c(c1)c(C(=O)OCC)c(C)n2-c1ccc(N(C)C)cc1	92	-4

Screens from PubChem.
